Compounds with a hit are over-represented: about 1.5% of the library has one in this group of screens.
PLCg1 inh: PLC-gamma1 enzyme inhibitors, primary screen, biochemical, fluorescence, purified enzyme; fluorogenic substrate; inhibition, % at 12.2 µM; 370,000 tested, 0.84% active
PLCb3 inh: human PLC-beta3 inhibitors, primary screen, biochemical, fluorescence; AID 720704, 2013; Purified PLC-beta3, fluorogenic substrate; inhibition, % at 12.2 µM; 1-phosphatidylinositol 4,5-bisphosphate phosphodiesterase beta-3 (Homo sapiens), Q01970; 370,000 tested, 0.18% active; in the data active = inhibition above about 11%;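 note: 0% = median of compound wells on plate and 100% = full blocker control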
DAGLB inhibitor: DAGLB lipase inhibitors, primary screen, biochemical, fluorescence, HTS. HEK293T DAGLB membrane lysate, EnzChek fluorogenic substrate. Diacylglycerol lipase-beta (Homo sapiens), Q8NCG7. 340,000 tested, 0.059% active. inhibition, % at 5.17 µM; in the data active = inhibition above about 34%;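 note: 0% = enzyme with vehicle and 100% = wells lacking enzyme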
Target sequence (Q8NCG7 whole entry, looked up): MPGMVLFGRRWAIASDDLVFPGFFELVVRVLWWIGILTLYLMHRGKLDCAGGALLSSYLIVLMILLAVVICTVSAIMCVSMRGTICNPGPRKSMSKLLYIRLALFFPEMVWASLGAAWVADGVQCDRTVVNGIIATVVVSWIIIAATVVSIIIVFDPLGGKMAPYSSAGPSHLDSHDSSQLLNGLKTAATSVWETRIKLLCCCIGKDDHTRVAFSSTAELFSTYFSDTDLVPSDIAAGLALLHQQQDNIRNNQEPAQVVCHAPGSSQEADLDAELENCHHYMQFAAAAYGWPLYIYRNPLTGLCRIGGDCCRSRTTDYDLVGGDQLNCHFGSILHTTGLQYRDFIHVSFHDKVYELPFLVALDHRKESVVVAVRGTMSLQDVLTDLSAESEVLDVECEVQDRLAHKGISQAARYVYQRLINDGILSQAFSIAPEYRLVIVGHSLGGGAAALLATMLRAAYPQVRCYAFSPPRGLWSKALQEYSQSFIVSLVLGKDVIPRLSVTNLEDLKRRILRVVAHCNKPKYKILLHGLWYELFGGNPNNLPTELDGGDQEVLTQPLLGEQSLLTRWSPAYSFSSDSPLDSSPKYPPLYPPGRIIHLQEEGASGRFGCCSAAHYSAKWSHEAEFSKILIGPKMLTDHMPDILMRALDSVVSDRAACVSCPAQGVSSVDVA
sPLA2-III inh: human group III sPLA2 inhibitors, primary screen, biochemical, QFRET, BODIPY PC-A2 liposome substrate | Group 3 secretory phospholipase A2 (Homo sapiens), Q9NZ20 | QFRET BODIPY PC-A2 liposome hydrolysis, fluorescence | inhibition, % at 12.2 µM | 370,000 tested, 0.56% active;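 active = inhibition above mean plus 3 SD of compounds lying within the high and low control bounds, cut at about 19% in these data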;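 note: 0% = median of test compound wells and 100% = no enzyme DMSO wells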
PLCgamma1 ctr: PLC-gamma1 enzyme inhibitors, counter-screen for PLC-beta3 inhibitor project, biochemical, fluorescence. shares compounds with PLCg1 inh. purified PLC-gamma1, fluorogenic substrate. inhibition, % at 12.3 µM. 3,300 tested, 3.1% active. AID 743258, 2014
PLCbeta3 conf: PLC-beta3 inhibitor confirmation, biochemical, fluorescence, purified enzyme | shares compounds with PLCg1 inh | fluorogenic substrate fluorescence | inhibition, % at 12.3 µM | 3,300 tested, 1% active; in the data active = inhibition above about 11%
Starred values were filed as active, the others as inactive; / = no result shown. Cut-off read from the data, not from the text of the source, unless noted: active = inhibition above about 9.5%; inactive = the rest.

SMILES	PLCg1 inh	PLCb3 inh	DAGLB inhibitor	sPLA2-III inh	PLCgamma1 ctr	PLCbeta3 conf
O=C(CSc1nnc(-c2ccc(Cl)cc2)n1-c1ccccc1)Nc1ccc(Oc2ccccc2)cc1	-1	-6	/	14	/	/
CCS(=O)(=O)c1nc(S(=O)(=O)c2ccc(Cl)cc2)c(N2CCN(C)CC2)s1	2	-6	2	8	/	/
COc1ccc(S(=O)(=O)NCCCN2CCCC2=O)c(OC)c1	1	-8	-1	0	/	/
Cc1[nH]c2ccccc2c1/C=N/Nc1nncn1N	9.9*	6	2	4	-11	-5
Cc1ccc(C)c(SCC(=O)NCc2ccco2)c1	0	12*	-4	3	-8	-6
Cn1c(=O)[nH]c(=O)c2c1nc(Sc1ccccc1)n2CCc1ccccc1	0	4	3	-5	/	/
C[C@H]1COc2cc(Br)ccc2S(=O)(=O)N1Cc1cn(CCC2OCCO2)nn1	1	-1	/	9	/	/
Cc1ccccc1CN1CCN(CC(=O)NCCCN2CCN(c3ccc(F)cc3)CC2)C1=O	9.6*	13*	0	-3	-2	-3
CC1=NN(c2ccc(C)cc2C)C(=O)C1C(c1ccccc1O)C1C(=O)N(c2ccc(C)cc2C)N=C1C (stereo not drawn)	13*	6	1	-7	-7	-4
COC(=O)c1cc(COC(=O)c2nc3nc(C)cc(C)n3n2)oc1C	9	12*	-4	-2	1	3
COc1ccccc1/C=C1/C(=O)N(c2ccccc2)N=C1C	28*	0	2	10	-7	-3
Cc1ccc(S(=O)(=O)N2CCCC2CNC(=O)c2ccccc2)cc1 (stereo not drawn)	0	-8	1	-8	/	/
CCC[C@H]1[C@@H](NC(=O)c2ccc(Cl)c(C(F)(F)F)c2)CC[C@@]23CCCN2C(=O)CCC[C@@H]13	-1	-1	/	-7	/	/
CC(C)[C@H]1/C(=C/C2CC2)N2C(=O)C[C@H](c3cccc(C(F)(F)F)c3)N=C2N1Cc1ccc2c(c1)OCO2	-1	1	/	-3	/	/
CC(C)(C)NC(=O)CSc1nc(N)c(NC(=O)c2ccccc2F)c(=O)[nH]1	6	12*	-1	6	-3	1
Cc1ccc(SCCNC(=O)C(C)C)cc1	9.7*	5	1	4	-12	-2
O=C(CN1CCC(n2nnc3cc(F)ccc32)CC1)N1CCCc2ccccc21	-2	3	0	-2	/	/
Clc1nc(N2CCOCC2)ncc1Br	12*	-5	-1	2	-7	1
CC(=O)Nc1ccc(-c2ccnc3c2CC(C)(C(=O)NCCc2ccccc2)O3)cc1 (stereo not drawn)	14*	6	/	-5	-4	0
COc1ccc(NC(=O)CC2C(=O)N(C)C(=S)N2Cc2ccco2)cc1 (stereo not drawn)	2	3	-3	-29	/	/
COc1ccc(NC(=O)CC2C(=O)N(C)C(=S)N2Cc2ccncc2)cc1 (stereo not drawn)	10*	0	-1	-6	-6	-6
Cn1cccc1C=NNC(=O)c1cc(-c2ccc(Cl)cc2)n[nH]1	-7	-20	/	8	/	/
Cc1onc(-c2ccccc2)c1CNS(=O)(=O)c1cccc(Cl)c1	11*	6	-2	-12	-6	1
Cc1nn(-c2ccccc2)c(N2CCCC2)c1/C=N/NC(=O)C1CC1	12*	-6	-1	7	2	-2
O=C(CN1CCC(n2nnc3cc(C(F)(F)F)ccc32)CC1)N1CCc2ccccc21	13*	7	-2	8	-6	-2
SMILES	PLCg1 inh	PLCb3 inh	DAGLB inhibitor	sPLA2-III inh	PLCgamma1 ctr	PLCbeta3 conf
CCn1c(SCc2ccc(OC)c(F)c2)nc2ccccc2c1=O	-1	-8	-10	-6	/	/
CN1CCN(c2ccc(CNC(=O)C3(C)Cc4c(-c5ccc(C(N)=O)cc5)ccnc4O3)cc2)CC1 (stereo not drawn)	1	2	/	4	/	/
COCCNC(=O)[C@]1(C#N)CC(=O)N(C)[C@@H]1c1ccccc1	0	2	/	4	/	/
CCOc1nc(CC(C)C)c2c(c1C#N)CC(C)(C)OC2	-1	-4	-12	-1	/	/
Cc1nn(-c2ccccc2)nc1-c1nnc(-c2ccc(C(F)(F)F)cc2)o1	1	-9	2	7	/	/
NCCCCC(N)c1cn([C@@H](CCC(=O)O)C(=O)N2CCNCC2)nn1 (stereo partly drawn)	0	13*	-1	10	-3	0
CCOC(=O)c1ccc(N/C(=N\S(=O)(=O)c2ccccc2C)c2ccccc2)cc1	10*	2	-10	-34	-2	-4
Cc1ccc(-n2nnnc2SCC(=O)NCC2(N3CCOCC3)CCCCC2)cc1	9.7*	-10	-1	-11	-8	-1
CCCC/C=C1/[C@H](c2ccccc2)N(C)C2=N[C@@H](c3ccccc3)CC(=O)N21	-2	-8	/	14	/	/
CC(C)Oc1ccc(N2CC(C(=O)Nc3ccc(N4CCOCC4)cc3)CC2=O)cc1 (stereo not drawn)	12*	12*	3	-3	5	4
CC(=O)Nc1cccc(/C(C)=N/NC(=O)c2cccs2)c1	1	-3	-2	18	/	/
COCCCNc1ncnc2c1cnn2-c1ccc(C)cc1C	1	-3	2	-4	/	/
Cc1cc(C)cc(NC(=O)N2CCN(Cc3nc4ccccc4c(=O)[nH]3)CC2)c1	0	-2	/	13	/	/
CC(NC(=O)c1ccccc1Cl)C1COc2ccccc2O1 (stereo not drawn)	7	13*	1	1	1	1
Cc1nn(-c2ccccc2)c(N2CCCC2)c1/C=N/NC(=O)c1ccccc1O	-43	-49	2	-9	/	/
CC(=O)Nc1ccc(-c2ccnc3c2CC(C)(C(=O)Nc2ccccc2)O3)cc1 (stereo not drawn)	0	2	/	-2	/	/
COc1ccc(C2NC(=O)NC(C)=C2C(=O)OCC2CCCCC2)cc1OC (stereo not drawn)	11*	-1	2	3	-4	-1
CCOC(=O)[C@@]12CCCC=C1N(CCc1ccc(Cl)cc1)C(=O)[C@H]2CC(=O)N1CCC(c2ccccc2)CC1	8	-1	/	-10	/	/
O=C(CN1CCCC1)NCC12CC3CC(CC(C3)C1)C2	11*	8	-1	0	-1	1
CCCCn1cnc2c1c(=O)[nH]c(=O)n2CCCC	7	11*	1	5	-4	7
C/C(=N/NC(=O)c1cccs1)c1cccc(N)c1	11*	-12	-3	8	-12	-9
